Common to all, as to experiment: HT-SELEX; high values mean tight binding
Common to all, as to conditions: protein: recombinant; vector His6-GST; dsDNA, one strand shown

The target of assay [1] is T1, SALL4 ZFC4 R900W (HT-SELEX) (Mus musculus, UniProt Q8BX22 870-940, R900W).
T1 sequence: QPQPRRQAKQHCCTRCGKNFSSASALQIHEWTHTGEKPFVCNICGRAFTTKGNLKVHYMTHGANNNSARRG
An outline of the steps: (§1)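 Purified recombinant mouse SALL4 zinc finger cluster 4 (residues 870–940, 1 µg) and library DNA (1.5 µg first cycle, 200 ng later) were incubated for 10 min at room temperature in 100 µl of 10 mM Tris–HCl pH 7.5, 50 mM NaCl, poly(dI-dC) and DTT. After Ni2+ bead capture and up to 6 triplicate cycles of selection, DNA was MiSeq-sequenced and scanned for 6-mers. Binding signal is the fold change in each canonical k-mer's read fraction relative to the initial random library.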

Assay [2] addresses T2, SALL4 ZFC4 G921D (HT-SELEX) (Mus musculus, UniProt Q8BX22 870-940, G921D).
T2 sequence: T1 sequence with W31R, G52D
An outline of the steps:
as §1

Assay [3] addresses T3, SALL4 ZFC4 WT (HT-SELEX) (Mus musculus, UniProt Q8BX22 870-940).
T3 sequence: T1 sequence with W31R
In a few lines:
as §1

Positions count from the first letter of the chain named.

70 sequences from PMC9838217, “Structure of SALL4 zinc finger domain reveals link between AT-rich DNA binding and Okihiro syndrome” can be followed below.

As for CGCGGC, the binding signal amounted to 0.0238 ± 0.000376 fold-change vs cycle 0 in assay [1] and 0.0986 ± 0.055 fold-change vs cycle 0 in assay [2].

As for AGCCCC, the binding signal in assay [1] worked out at 0.191 ± 0.0184 fold-change vs cycle 0; in assay [2] it was 0.329 ± 0.0672 fold-change vs cycle 0.

Take AGCGCA: the binding signal in assay [1] was 0.18 ± 0.00997 fold-change vs cycle 0; in assay [2], 0.305 ± 0.097 fold-change vs cycle 0.

For the sequence AAATGG, the binding signal in assay [3] came to 1.11 ± 0.029 fold-change vs cycle 0; in assay [2], 1.16 ± 0.0413 fold-change vs cycle 0.

As for ACGACG, the results for the binding signal in assay [1] and in assay [2] were 0.31 ± 0.0104 fold-change vs cycle 0 and 0.425 ± 0.0391 fold-change vs cycle 0, respectively.

On to AGGATG, for which the binding signal in assay [3] came out at 0.903 ± 0.0399 fold-change vs cycle 0; in assay [2], 1.04 ± 0.0274 fold-change vs cycle 0.

Consider ATGCAA, for which the binding signal turned out to be 1.2 ± 0.113 fold-change vs cycle 0 in assay [3] and 1.18 ± 0.0528 fold-change vs cycle 0 in assay [2].

Regarding ACGAAT, the binding signal in assay [1] came to 1.26 ± 0.0589 fold-change vs cycle 0; in assay [2] it was 1.24 ± 0.0791 fold-change vs cycle 0.

TGGCCA: the binding signal in assay [1] came out at 0.236 ± 0.00832 fold-change vs cycle 0; in assay [2] it was 0.386 ± 0.0718 fold-change vs cycle 0.

For ATTGTG, the binding signal in assay [3] was found to be 1.1 ± 0.0622 fold-change vs cycle 0; in assay [2], 1.18 ± 0.0673 fold-change vs cycle 0.

Consider CGTTGC, for which the binding signal in assay [1] came to 0.331 ± 0.00332 fold-change vs cycle 0; in assay [2], 0.435 ± 0.0499 fold-change vs cycle 0.

As for CGCGCC, the results for the binding signal in assay [1] and in assay [2] were 0.0255 ± 0.00279 fold-change vs cycle 0 and 0.0934 ± 0.0574 fold-change vs cycle 0, respectively.

CCGCAA: the binding signal stood at 0.234 ± 0.0164 fold-change vs cycle 0 in assay [1] and 0.347 ± 0.0535 fold-change vs cycle 0 in assay [2].

As for CCCAGC, the binding signal in assay [1] worked out at 0.179 ± 0.0134 fold-change vs cycle 0; in assay [2], 0.297 ± 0.0797 fold-change vs cycle 0.

Turning to GACCCC, the binding signal in assay [1] was 0.276 ± 0.00974 fold-change vs cycle 0; in assay [2], 0.391 ± 0.051 fold-change vs cycle 0.

For ACCGCG, the binding signal is 0.099 ± 0.00138 fold-change vs cycle 0 in assay [1] and 0.205 ± 0.0665 fold-change vs cycle 0 in assay [2].

Turning to GCATAA, the binding signal in assay [3] came out at 1.13 ± 0.0858 fold-change vs cycle 0; in assay [2], 1.105 ± 0.0098 fold-change vs cycle 0.

Turning to AGAATA, the results for the binding signal in assay [1] and in assay [2] were 2.17 ± 0.0929 fold-change vs cycle 0 and 1.84 ± 0.188 fold-change vs cycle 0, respectively.

In the case of AGCCCA, the binding signal was determined as 0.323 ± 0.00919 fold-change vs cycle 0 in assay [1] and 0.465 ± 0.0703 fold-change vs cycle 0 in assay [2].

With ATACCA, the binding signal in assay [3] was determined as 1.39 ± 0.0502 fold-change vs cycle 0; in assay [2], 1.35 ± 0.0639 fold-change vs cycle 0.

For the sequence CCTGGC, the values for the binding signal in assay [1] and in assay [2] were 0.162 ± 0.00687 fold-change vs cycle 0 and 0.281 ± 0.075 fold-change vs cycle 0, respectively.

Turning to CCCCCC, the binding signal is 0.217 ± 0.0203 fold-change vs cycle 0 in assay [1] and 0.314 ± 0.0628 fold-change vs cycle 0 in assay [2].

Consider ACCCCG, for which the binding signal in assay [1] came to 0.242 ± 0.00886 fold-change vs cycle 0; in assay [2] it was 0.353 ± 0.0765 fold-change vs cycle 0.

For CCCCAC, the binding signal in assay [1] came to 0.272 ± 0.0152 fold-change vs cycle 0; in assay [2], 0.375 ± 0.0668 fold-change vs cycle 0.

For CACGCA, the binding signal in assay [1] was determined as 0.282 ± 0.00613 fold-change vs cycle 0; in assay [2], 0.422 ± 0.056 fold-change vs cycle 0.

Regarding ATGGGC, the binding signal is 0.3096 ± 0.00283 fold-change vs cycle 0 in assay [1] and 0.446 ± 0.0581 fold-change vs cycle 0 in assay [2].

As for CCTCCG, the binding signal in assay [1] is 0.252 ± 0.0142 fold-change vs cycle 0; in assay [2], 0.367 ± 0.0686 fold-change vs cycle 0.

Turning to CCGAGG, the binding signal in assay [1] turned out to be 0.251 ± 0.0139 fold-change vs cycle 0; in assay [2], 0.375 ± 0.0741 fold-change vs cycle 0.

For the sequence ACGGCC, the binding signal in assay [1] turned out to be 0.0993 ± 0.00797 fold-change vs cycle 0; in assay [2], 0.206 ± 0.0649 fold-change vs cycle 0.

As to ACGTGC, the binding signal in assay [1] was 0.314 ± 0.00898 fold-change vs cycle 0; in assay [2] it was 0.439 ± 0.0607 fold-change vs cycle 0.

As to GCCCTA, the binding signal was determined as 0.353 ± 0.0173 fold-change vs cycle 0 in assay [1] and 0.496 ± 0.0842 fold-change vs cycle 0 in assay [2].

In the case of AGCCGA, the binding signal is 0.263 ± 0.0162 fold-change vs cycle 0 in assay [1] and 0.384 ± 0.065 fold-change vs cycle 0 in assay [2].

On to CCCAGG, for which the binding signal was 0.297 ± 0.008 fold-change vs cycle 0 in assay [1] and 0.401 ± 0.05 fold-change vs cycle 0 in assay [2].

Regarding CGCGAA, the results for the binding signal in assay [1] and in assay [2] were 0.201 ± 0.0239 fold-change vs cycle 0 and 0.315 ± 0.0749 fold-change vs cycle 0, respectively.

GGGCCC: the binding signal in assay [1] was found to be 0.0676 ± 0.00899 fold-change vs cycle 0; in assay [2], 0.178 ± 0.0632 fold-change vs cycle 0.

Regarding CTTCGC, the binding signal in assay [1] came out at 0.34 ± 0.0357 fold-change vs cycle 0; in assay [2], 0.455 ± 0.0772 fold-change vs cycle 0.

Take GCCGAC: the results for the binding signal in assay [1] and in assay [2] were 0.0865 ± 0.0114 fold-change vs cycle 0 and 0.204 ± 0.0612 fold-change vs cycle 0, respectively.

Regarding GTGGCA, the binding signal came out at 0.276 ± 0.00829 fold-change vs cycle 0 in assay [1] and 0.424 ± 0.0569 fold-change vs cycle 0 in assay [2].

ACTATG: the binding signal in assay [1] stood at 1.37 ± 0.0399 fold-change vs cycle 0; in assay [2], 1.34 ± 0.0843 fold-change vs cycle 0.

Consider ACGCAC, for which the values for the binding signal in assay [1] and in assay [2] were 0.27 ± 0.0299 fold-change vs cycle 0 and 0.404 ± 0.0719 fold-change vs cycle 0, respectively.

With AAGGCG, the binding signal in assay [1] is 0.265 ± 0.014 fold-change vs cycle 0; in assay [2] it was 0.425 ± 0.0847 fold-change vs cycle 0.

Take CAGCGC: the binding signal was 0.0744 ± 0.00642 fold-change vs cycle 0 in assay [1] and 0.177 ± 0.0788 fold-change vs cycle 0 in assay [2].

GACCGC: the binding signal in assay [1] stood at 0.124 ± 0.0133 fold-change vs cycle 0; in assay [2] it was 0.245 ± 0.0713 fold-change vs cycle 0.

As to CGGGAC, the figures for the binding signal in assay [1] and in assay [2] were 0.202 ± 0.00689 fold-change vs cycle 0 and 0.33 ± 0.0639 fold-change vs cycle 0, respectively.

With CACGGC, the binding signal in assay [1] turned out to be 0.114 ± 0.0156 fold-change vs cycle 0; in assay [2], 0.228 ± 0.0664 fold-change vs cycle 0.

For CGCTTC, the binding signal came out at 0.316 ± 0.00396 fold-change vs cycle 0 in assay [1] and 0.452 ± 0.0563 fold-change vs cycle 0 in assay [2].

With CGTCGA, the binding signal was found to be 0.282 ± 0.0144 fold-change vs cycle 0 in assay [1] and 0.423 ± 0.0617 fold-change vs cycle 0 in assay [2].

As for GGAGCC, the binding signal in assay [1] came to 0.187 ± 0.00654 fold-change vs cycle 0; in assay [2] it was 0.319 ± 0.0566 fold-change vs cycle 0.

Turning to AGGCGG, the binding signal came to 0.136 ± 0.00959 fold-change vs cycle 0 in assay [1] and 0.264 ± 0.0731 fold-change vs cycle 0 in assay [2].

As to CGTCGC, the figures for the binding signal in assay [1] and in assay [2] were 0.097 ± 0.00631 fold-change vs cycle 0 and 0.194 ± 0.077 fold-change vs cycle 0, respectively.

On to ATGCGG, for which the binding signal in assay [1] was found to be 0.275 ± 0.0176 fold-change vs cycle 0; in assay [2] it was 0.409 ± 0.0549 fold-change vs cycle 0.

As to CGGAGC, the binding signal in assay [1] stood at 0.166 ± 0.00611 fold-change vs cycle 0; in assay [2], 0.286 ± 0.0677 fold-change vs cycle 0.

Turning to AGCCGC, the binding signal in assay [1] was 0.0699 ± 0.00939 fold-change vs cycle 0; in assay [2], 0.174 ± 0.0601 fold-change vs cycle 0.

For AACGCG, the binding signal in assay [1] was determined as 0.226 ± 0.0175 fold-change vs cycle 0; in assay [2], 0.329 ± 0.0589 fold-change vs cycle 0.

Regarding CATGGC, the binding signal in assay [1] was found to be 0.357 ± 0.0224 fold-change vs cycle 0; in assay [2], 0.495 ± 0.0505 fold-change vs cycle 0.

Consider CGACAG, for which the binding signal in assay [1] is 0.332 ± 0.0161 fold-change vs cycle 0; in assay [2], 0.469 ± 0.0472 fold-change vs cycle 0.

Regarding GGCACA, the binding signal in assay [1] was determined as 0.256 ± 0.0249 fold-change vs cycle 0; in assay [2] it was 0.414 ± 0.0716 fold-change vs cycle 0.

CTGGGC: the binding signal in assay [1] worked out at 0.152 ± 0.021 fold-change vs cycle 0; in assay [2], 0.273 ± 0.0783 fold-change vs cycle 0.

For CCGGCG, the binding signal in assay [1] was found to be 0.0367 ± 0.00313 fold-change vs cycle 0; in assay [2], 0.128 ± 0.0641 fold-change vs cycle 0.

With GGCGTA, the binding signal was found to be 0.242 ± 0.0221 fold-change vs cycle 0 in assay [1] and 0.377 ± 0.0541 fold-change vs cycle 0 in assay [2].

For the sequence CGCTGA, the binding signal in assay [1] amounted to 0.291 ± 0.0233 fold-change vs cycle 0; in assay [2], 0.403 ± 0.0818 fold-change vs cycle 0.

For AGTGCG, the binding signal in assay [1] came to 0.276 ± 0.0168 fold-change vs cycle 0; in assay [2], 0.407 ± 0.068 fold-change vs cycle 0.

For the sequence GGGGCA, the binding signal in assay [1] is 0.178 ± 0.00946 fold-change vs cycle 0; in assay [2] it was 0.291 ± 0.0681 fold-change vs cycle 0.

Consider ACTGCG, for which the binding signal in assay [1] stood at 0.289 ± 0.0171 fold-change vs cycle 0; in assay [2] it was 0.407 ± 0.0604 fold-change vs cycle 0.

Turning to GCAAGC, the binding signal in assay [1] stood at 0.302 ± 0.00778 fold-change vs cycle 0; in assay [2], 0.429 ± 0.0449 fold-change vs cycle 0.

AGCCGG: the results for the binding signal in assay [1] and in assay [2] were 0.121 ± 0.00957 fold-change vs cycle 0 and 0.244 ± 0.0663 fold-change vs cycle 0, respectively.

Take AGCAGC: the binding signal in assay [1] came to 0.286 ± 0.013 fold-change vs cycle 0; in assay [2], 0.426 ± 0.0467 fold-change vs cycle 0.

With CCCCCA, the binding signal in assay [1] worked out at 0.312 ± 0.0194 fold-change vs cycle 0; in assay [2] it was 0.423 ± 0.0709 fold-change vs cycle 0.

Turning to GCCCAA, the binding signal in assay [1] is 0.245 ± 0.0152 fold-change vs cycle 0; in assay [2], 0.387 ± 0.0671 fold-change vs cycle 0.

Take CGCCCG: the binding signal in assay [1] stood at 0.0459 ± 0.011 fold-change vs cycle 0; in assay [2] it was 0.128 ± 0.0586 fold-change vs cycle 0.
